Screening results deposited in PubChem BioAssay by Sanford-Burnham Center for Chemical Genomics.
Sampled rows, rich in hits. Any-hit rate of the full collection: about 4.1%.
TIM10 inh: inhibits growth of TIM10 yeast strain | 1.4% of 330,000 active | inhibition, % at 10 µM | S. cerevisiae TIM10 strain growth, BacTiter-Glo luminescence, 24 h;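 active = inhibition of 40% or more at the single tested concentration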;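 also: wild-type TIM10 isogenic control strain grown at permissive 25 °C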
tim10-1 inh: inhibits growth of tim10-1 mutant yeast. S. cerevisiae tim10-1 ts strain growth, BacTiter-Glo, 24 h. inhibition, % at 20 µM. 2.2% of 330,000 active. AID 463190;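 active = inhibition of at least 40%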;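 also: mutant grown at 25 °C; 0% = DMSO wells with yeast and 100% = wells holding no yeast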
NALP3 yeast inh: blocks the NALP3 inflammasome reconstituted in yeast | Yeast reconstituted NLRP3/ASC/caspase-1, beta-gal luminescence, 24 h | inhibition, % at 10 µM | 0.39% of 330,000 active;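 active = inhibition of 50% or more; inactive = inhibition below 50%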;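 also: plate controls were induced DMSO wells for no effect and uninduced yeast grown without galactose for full effect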
tim23-1 inh: growth inhibitors of tim23-1 mutant yeast; S. cerevisiae tim23-1 growth, BacTiter-Glo luminescence, 24 h; 1.3% of 330,000 active; inhibition, % at 20 µM; AID 463212;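 active = growth inhibition of the mutant yeast at or above 50%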;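 also: temperature-sensitive mutant grown at 25 °C; plate controls were DMSO-treated mutant yeast for no effect and medium wells lacking yeast for full effect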
NALP1 yeast inh: NALP1 inhibition; S. cerevisiae NALP1/ASC/caspase-1 growth, X-gal OD620, 72 h; inhibition, % at 10 µM; 0.61% of 280,000 active; in the data active = inhibition mostly above about 24%, no sharp cut-off; inactive = mostly below about 32%
tim10-1 confirm: tim10-1 yeast growth inhibition, confirmed | S. cerevisiae tim10-1 ts strain growth, BacTiter-Glo, 24 h | AID 463213 | inhibition, % at 20 µM | 56% of 7,400 active | shares compounds with tim10-1 inh;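 active = inhibition of yeast growth at or above a set limit in either of two repeat tests at 20 µM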;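 also: tim10-1 mutant grown at permissive 25 °C to find synthetic lethal compounds; 0% = DMSO yeast wells and 100% = medium wells without yeast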
tim10 confirm: TIM10 yeast growth inhibition, confirmed | S. cerevisiae tim10 strain growth, BacTiter-Glo luminescence, 24 h | 63% of 4,600 active | shares compounds with TIM10 inh | inhibition, % at 10 µM;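 active = inhibition of yeast growth at or above a set limit in either of two replicates at 10 µM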;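 also: this counterscreen used the strain with wild-type TIM10; 0% = yeast with DMSO and 100% = medium wells lacking yeast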
tim23-1 conf: confirmation of tim23-1 mutant yeast growth inhibitors | S. cerevisiae tim23-1 growth, BacTiter-Glo luminescence, 24 h | inhibition, % at 20 µM | AID 463218 | shares compounds with tim23-1 inh | 83% of 4,400 active;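 active = inhibition above about 39% in either of two replicate wells at 20 µM, limit read from the data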;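 also: temperature-sensitive tim23-1 mutant grown at 25 °C; 0% = DMSO wells with yeast and 100% = medium wells without yeast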
* = called active by the depositor; . = no result shown.

SMILES	TIM10 inh	tim10-1 inh	NALP3 yeast inh	tim23-1 inh	NALP1 yeast inh	tim10-1 confirm	tim10 confirm	tim23-1 conf
Cc1cccn2c(=O)c(C(=O)NC3CCCCC3)c(O)nc12	15	43*	41	55*	10	-38	.	44*
Cc1n[nH]c(C)c1Sc1ccccc1[N+](=O)[O-]	6	6	4	-7	5	.	.	.
COc1ccc(C2CC2/C(C)=N/OC(=O)c2ccc(F)cc2)cc1 (stereo unspecified)	84*	49*	25	77*	-2	23	92*	61*
Cc1c(N2C(=O)/C(=C/C3CC=CCC3)SC2=S)c(=O)n(-c2ccccc2)n1C (stereo unspecified)	40	48*	19	51*	.	35*	.	47*
C=CC(=O)N=c1sc2ccccc2n1-c1ccccc1	33	51*	28	53*	-20	25	.	15
COC(=O)c1ccc(Oc2c(F)c(F)nc(N3CCOCC3)c2F)cc1	-13	14	5	11	14	.	.	.
CS(=O)(=O)N(CC(=O)NCCSc1ccccn1)c1cccc2ccccc12	-16	18	7	5	-4	.	.	.
O=S(=O)(NCCSc1ccc(Cl)cc1)c1ccc(F)cc1	41*	44*	24	31	2	35*	12	.
COc1ccc(C(=O)NC(=S)NC(C)(C)C)cc1Br	60*	40*	35	64*	9	47*	53*	77*
CCN(CC(=O)NCc1cccs1)C(=O)CCc1c[nH]c2ccccc12	13	8	-3	7	5	.	.	.
O=C(NC(=S)N(Cc1ccccc1)Cc1ccccc1)c1ccccc1F	59*	50*	34	32	9	38*	44*	.
COc1ccc([C@H]2CC(=O)C=C(c3ccc(Cl)c(Cl)c3)C2)cc1	-1	7	15	14	.	.	.	.
COc1ccc(C2=C3C(=O)OCC3Cc3ncn(Cc4ccccc4)c32)cc1 (stereo unspecified)	3	17	3	20	.	.	.	.
S=C1NCCc2ccc(Cl)cc2C1c1ccccc1Cl (stereo unspecified)	47*	44*	-37	59*	1	21	4	37
O=[N+]([O-])c1ccc(/C=N/NC(=S)Nc2ccccc2F)o1	43*	56*	3	55*	-2	47*	-6	58*
O=[N+]([O-])c1ccc(NC(=S)N2CCc3ccccc32)cc1	35	49*	31	54*	2	42*	.	49*
COc1ccc(-c2nc(C3CCCCC3)c3cc(OC)ccc3n2)cc1	-6	8	22	5	.	.	.	.
COc1ccc(C2=NN3C(=O)c4c(ccc(OC)c4OC)C3C2)cc1 (stereo unspecified)	37	13	23	41	49	.	.	.
Cc1ccc(S(=O)(=O)NC(=O)Nc2cccc(S(=O)(=O)N(C)C)c2)cc1	2	14	-6	10	.	.	.	.
CCOc1ccc(C(=O)/C=C/c2cn(CN3CCN(C)CC3)c3ccccc23)cc1	39	40*	37	68*	-1	20	.	51*
Cc1ccc(OCCn2cc(/C=C(\C#N)C(=O)NCC3CCCO3)c3ccccc32)cc1 (stereo unspecified)	24	16	20	25	24	.	.	.
O=C(COC(=O)C12CC3CC(CC(C3)C1)C2)Nc1ccc(OC(F)F)cc1	57*	44*	0	59*	36	22	46*	62*
Cc1ccc(-c2cc(-c3cccc(F)c3)n[nH]2)c(O)c1	48*	58*	25	59*	6	51*	-5	21
c1ccc(-c2cnnc(-c3ccccn3)n2)cc1	-35	-23	14	-5	.	.	.	.
COc1ccc(C2C(C#N)=C(N)N(c3sc4c(c3C#N)CCCC4)C3=C2C(=O)CC(C)(C)C3)cc1 (stereo unspecified)	19	15	14	27	5	.	.	.
SMILES	TIM10 inh	tim10-1 inh	NALP3 yeast inh	tim23-1 inh	NALP1 yeast inh	tim10-1 confirm	tim10 confirm	tim23-1 conf
N#Cc1nc(COc2ccc(Cl)cc2)oc1N1CCCCCC1	26	9	13	23	9	.	.	.
O=S(=O)(c1cccc(Br)c1)N1CCN(c2ccnc3cc(Cl)ccc23)CC1	36	50*	-16	52*	4	30*	.	47*
CCc1ccc(C(C(=O)NC2CCCC2)N(C(=O)c2csnn2)C2CC2)cc1 (stereo unspecified)	5	19	24	9	-3	.	.	.
COc1ccc(C(=O)NC(=S)NCc2ccco2)cc1Br	21	46*	25	54*	1	38*	.	53*
C#CCOCCOCCOCCNc1nc(N2CCN(C(=O)CCCCCCCCCCNC(=O)[C@H](CCCCN)n3cc(C)nn3)CC2)nc(N2CCN(C(=O)CCCCCCCCCCNC(=O)[C@H](CCCN=C(N)N)n3cc(C[C@@H](C)CC)nn3)CC2)n1	9	40*	8	50*	.	13	.	64*
CSc1ccc(S(=O)(=O)N2CCC(C(=O)Nc3ccccc3C(F)(F)F)CC2)cc1	13	-5	11	-2	2	.	.	.
CC(=O)Nc1ccc(CN2CCN(CCc3ccccc3)C(CCO)C2)cc1 (stereo unspecified)	-11	0	2	0	8	.	.	.
O=C(/C=C\c1cccs1)c1c(O)ccc2ccc(=O)oc12	75*	75*	47	78*	33	81*	75*	69*
Cc1ccc(C(=O)CSc2nnc(CNc3ccc(C)cc3C)n2Cc2ccco2)cc1	19	20	10	9	5	.	.	.
COc1ccc(/C=C/c2nnc(NC(=O)C(C)(C)C)s2)cc1	30	41*	27	52*	.	31*	.	46*
O=[N+]([O-])c1cc(/C=N/Nc2nc(N3CCCCC3)nc(N3CCCCC3)n2)ccc1O	52*	49*	-10	50*	-7	39*	-5	52*
CN1CCN(c2ccccc2NC(=O)c2ccc(-c3ccc(Br)cc3)o2)CC1	20	56*	42	50	26	46*	.	39
COc1ccc(S(=O)(=O)N2CCCCC2)cc1NC(=O)CNc1ccc(F)cc1C	3	-10	6	-4	.	.	.	.
CCOC(=O)/C(C#N)=C/c1cc2ccccc2nc1N1CCOCC1	22	33	-2	31	32	.	.	.
Cc1csc(NC(=O)C2CCCN(S(=O)(=O)c3ccc(Br)s3)C2)n1 (stereo unspecified)	2	46*	6	55*	15	38*	.	51*
Cc1ccc(S(=O)(=O)CNC(=S)c2ccc3ccccc3c2)cc1	34	43*	14	53*	-1	20	.	50*
N#CC(C#N)=Cc1cc2ccccc2nc1N1CCCCC1	41*	53*	13	78*	29	42*	13	71*
COc1ccc(OC)c(/C=c2\sc3nc(-c4cccs4)nn3c2=O)c1	28	49*	8	53*	46	37*	.	47*
COC(=O)c1cccc2c1-c1ccccc1/C2=N/O	33	59*	-25	65*	-7	38*	.	56*
CCNC(=O)N1CCC(n2nccc2NC(=O)CCCc2ccccc2)CC1	2	-7	10	-3	4	.	.	.
